In PubChem BioAssay (EPA / NIEHS):
Results filed as inconclusive are left out. Calls of active or inactive are those of the source. Rule for the calls: active = hit-call score of the fitted dose curve at least 0.9, where 1 is the maximum; inconclusive = response in the unintended direction; inactive = score below 0.9.

Molecular target: human Protein Tyrosine Phosphatase Non-receptor Type 9 (PTPN9), PTPN9 (gene 5780) (UniProt P43378)
Assay: NVS_ENZ_hPTPN9: NovaScreen (NVS) Enzymatic Assay for human Protein Tyrosine Phosphatase Non-receptor Type 9 (PTPN9) (AID 2283209)
Experimental: NVS_ENZ_hPTPN9 is a biochemical, single-readout assay that uses extracted gene-proteins from SF9 in a cell-free assay. Measurements were taken 1.33 hours after chemical dosing in a 384-well plate.NVS_ENZ_hPTPN9 is one of one assay component(s) measured or calculated from the NVS_ENZ_hPTPN9 assay. It is designed to make measurements of enzyme activity, a form of enzyme reporter, as detected with fluorescence intensity signals by Fluorescence and electrophoretic mobility shift technology.Data from the assay component NVS_ENZ_hPTPN9 was analyzed into 1 assay endpoint. This assay endpoint, NVS_ENZ_hPTPN9, was analyzed in the positive analysis fitting direction relative to DMSO as the negative control and baseline of activity. Using a type of enzyme reporter, loss-of-signal activity can be used to understand changes in the enzymatic activity as they relate to the gene PTPN9. Furthermore, this assay endpoint can be referred to as a primary readout, because this assay has produced multiple assay endpoints where this one serves a enzymatic activity function. To generalize the intended target to other relatable targets, this assay endpoint is annotated to the phosphatase intended target family, where the subfamily is non-receptor tyrosine phosphatase.
Binding assays used specific radioligands (tritiated, iodinated) with non-radioactive competitive displacement ligands in agonist or antagonist protocols (as indicated) and various reference compounds and inhibitors to titrate specific binding to receptors and transporters. Most enzyme assays (CYPs, kinases, phosphatases, proteases, HDACs) used recombinant protein and specific substrates (fluorescence mostly, some colorimetric and radioactive) and inhibitors, followed by a biochemical separation of substrate and product. All assays for the biochemical HTS were initially run in duplicate at a single concentration (10 uM for CYP450 assays and 25 uM for all others). Assay-chemical combinations meeting a pre-defined threshold (e.g., 30% inhibition and other criteria defined below) were then run in singleton concentration-response format with maximum concentration of 20 uM for CYPs and 50 uM for all others. Each assay was run with positive and negative controls, and concurrent controls on every plate. The follow-up (secondary) screen tested active chemical-pairs in concentration series, as well as a few additional assays not tested in the primary screen, some selected negative inactives, and several cases re-run in the concentration series for confirmatory purposes.

human Protein Tyrosine Phosphatase Non-receptor Type 9 (PTPN9), PTPN9 (gene 5780), sequence (P43378 whole entry, looked up): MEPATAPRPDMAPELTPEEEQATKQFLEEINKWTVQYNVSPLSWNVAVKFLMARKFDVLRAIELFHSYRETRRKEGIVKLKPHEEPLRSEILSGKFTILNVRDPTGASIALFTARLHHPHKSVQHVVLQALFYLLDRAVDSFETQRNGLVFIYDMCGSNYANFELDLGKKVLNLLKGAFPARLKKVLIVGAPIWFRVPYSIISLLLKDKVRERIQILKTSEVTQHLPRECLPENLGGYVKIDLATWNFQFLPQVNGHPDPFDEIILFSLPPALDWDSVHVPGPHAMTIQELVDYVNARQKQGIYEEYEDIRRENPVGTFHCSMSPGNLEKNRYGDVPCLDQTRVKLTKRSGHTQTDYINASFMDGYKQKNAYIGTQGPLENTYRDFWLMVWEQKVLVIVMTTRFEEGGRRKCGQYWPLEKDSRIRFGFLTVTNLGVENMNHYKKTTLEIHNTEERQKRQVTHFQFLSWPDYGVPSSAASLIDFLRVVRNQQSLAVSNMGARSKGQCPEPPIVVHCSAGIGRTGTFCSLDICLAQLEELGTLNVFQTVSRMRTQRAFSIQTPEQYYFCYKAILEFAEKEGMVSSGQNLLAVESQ

Row | SMILES | AC50 | outcome
1 | O=[N+]([O-])C(CO)(CO)CO | 38.4 µM (active) | –
2 | CCc1c(C(=O)NN2CCCCC2)nn(-c2ccc(Cl)cc2Cl)c1-c1ccc(Br)cc1 | – | inactive
3 | CCCCCCCCCCC | – | inactive
4 | O=C(OCCCCCOC(=O)c1ccccc1)c1ccccc1 | – | inactive
5 | NS(=O)(=O)c1cc2c(cc1Cl)NCNS2(=O)=O | – | inactive
6 | CCOC(=O)C(C)(C)Oc1ccc(Cl)cc1 | – | inactive
7 | Cc1ccc2ncccc2c1 | – | inactive
8 | Oc1ccc2ccccc2c1N=Nc1ccccc1 | 25 µM (active) | –
9 | Nc1ccccc1N | 9.86 µM (active) | –
10 | O=C(O)CCCCC(=O)O | – | inactive
